Bioassay records (PubChem)
GLP1R ag = GLP-1 receptor (human) agonism; HEK293 GLP-1R CRE-luciferase, luminescence, 4-6 h; cells express a hypersensitive GLP-1R form; P43220; 380,000 compounds, 0.007% hits; Potency, µM (doses to about 45.6 µM), most hits filed as activators
Target sequence (P43220 whole entry, looked up): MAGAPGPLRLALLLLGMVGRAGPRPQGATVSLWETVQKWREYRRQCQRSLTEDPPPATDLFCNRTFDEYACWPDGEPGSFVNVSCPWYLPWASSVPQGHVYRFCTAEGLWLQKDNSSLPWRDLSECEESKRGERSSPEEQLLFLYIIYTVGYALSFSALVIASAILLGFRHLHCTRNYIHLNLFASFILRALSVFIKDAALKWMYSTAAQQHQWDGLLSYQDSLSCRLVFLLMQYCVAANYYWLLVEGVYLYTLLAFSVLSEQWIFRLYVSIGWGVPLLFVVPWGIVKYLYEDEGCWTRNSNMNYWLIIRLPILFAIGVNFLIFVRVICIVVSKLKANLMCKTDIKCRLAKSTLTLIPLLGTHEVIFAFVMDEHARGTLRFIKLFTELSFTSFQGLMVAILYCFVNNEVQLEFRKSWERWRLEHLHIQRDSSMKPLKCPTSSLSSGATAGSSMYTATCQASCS
GLP-1R inv ag = acts as inverse agonist at human GLP-1 receptor | P43220 | HEK293 GLP-1R CRE-luciferase, luminescence, 24 h; GLP-1R form is constitutively active | Potency, µM (titrated, usually from 38.3 µM), most hits filed as inhibitors | 410,000 compounds, 1.6% hits; note: nearly all actives have a fitted effect of over 55% in size
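Seeding at 200 cells/uL, 12 h culture, 24 hr compound treatment, then luciferase reagent and a luminescence read; cells are HEK293 stably expressing a constitutively active GLP-1R plus cAMP-responsive luciferase.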
TGFb SMAD3 inh = blocks TGF-b signaling; Potency, µM (titrated, usually from 46.1 µM), most hits filed as inhibitors; 410,000 compounds, 1.2% hits; HepG2 CAGA-GFP TGF-b/SMAD3 reporter, GFP fluorescence, 18 h; TGF-beta stimulated, 500 pg/mL final; note: nearly all actives have a fitted effect of over 65% in size
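Inhibition of TGF-beta-driven CAGA-GFP reporter expression in HEPG2 cells is measured by cellular GFP fluorescence after 18 h stimulation with 500 pg/mL recombinant TGF-beta in 1% FBS medium at 37 degrees C.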
ATXN2 expr inh = inhibitors of ATXN2 expression | HEK-293 ATXN2-luciferase reporter, luminescence, 24 h | Potency, µM (titrated, usually from 57 µM), usual class: inhibitors | 360,000 compounds, 0.72% hits | AID 1745845; note: nearly all actives have a fitted effect of over 55% in size
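qHTS (up to 57 uM final) was run with 24 h compound exposure of reporter cells at 37 °C. Each well was multiplexed: SteadyGlo luminescence measured ATXN2-luciferase expression after a fluorogenic Gly-Phe-AFC viability readout (25 uM final).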
HepG2 tox = kills HepG2 cells in TGF-b inhibitor counter-screen; HepG2 CAGA-GFP viability, ATP luminescence, 18 h; Potency, µM (titrated, usually from 46.1 µM), hits mostly cytotoxic; 410,000 compounds, 0.76% hits; AID 588856
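CellTiter-Glo luminescence gave cytotoxicity after 18 hours at 37 degrees C. The cells were HepG2 CAGA-GFP in 1% FBS DMEM, stimulated with 500 pg/mL TGF-beta after compound addition. %Activity was normalised to no-cell wells (complete cell-killing) and DMSO (no toxicity), and curves were fitted and classified.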
S2 tox = viability counter-screen for ATXN expression inhibitors | S2 cells (HEK-293 line with an ATXN2-luciferase reporter) viability, CellTiter-Fluor protease fluorescence, 24 h | 400,000 compounds, 0.49% hits | Potency, µM (top dose mostly 56.7 µM), most hits filed as cytotoxic; note: nearly all actives have a fitted effect of over 40% in size
Of the large screens only hits and unclear results are named; the others gave an inactive call; ! = repeats disagree. Compounds with a hit are over-represented: about 3.7% of the library has one in this group of screens. Calls come from the whole dose curve; as a rule, active = well fitted curve in the direction sought with a large enough effect; inconclusive = small, poorly fitted or top-dose-only effect, or another doubt; inactive = no such curve, though single readings can be large; an effect the other way counts as inactive or inconclusive.

O=C(Nc1cc(Cl)cc2c1[nH]c1cnccc12)c1cccnc1	none (no result: GLP1R ag, GLP-1R inv ag, TGFb SMAD3 inh, HepG2 tox, S2 tox)
O=C(Cc1cccs1)Nc1cccc(-c2nc3cc4ccccc4cc3[nH]2)c1	GLP-1R inv ag 11µM, TGFb SMAD3 inh 11µM, S2 tox inconclusive
O=C(CCn1c(=O)c2sccc2n(Cc2ccccc2F)c1=O)NCc1ccc2c(c1)OCO2	none (no result: GLP1R ag, ATXN2 expr inh, S2 tox)
O=C(Nc1ccccc1N1CCOCC1)c1ccc([N+](=O)[O-])s1	TGFb SMAD3 inh 11.2µM, ATXN2 expr inh inconclusive, S2 tox inconclusive
O=C(Cc1cccc(C(F)(F)F)c1)NCc1cccc(Cl)c1	GLP-1R inv ag 10µM
O=C(CCC(=O)Nc1ccc(Br)cc1)N/N=C/c1ccccc1F	GLP-1R inv ag inconclusive, HepG2 tox 1.8µM
CCCCCCCN(c1ccccc1)C1C[C@H]2CCCC(=O)N3CC[C@@H](C1)[C@@H]23 (stereo not given in full)	TGFb SMAD3 inh 14.1µM (no result: GLP1R ag, GLP-1R inv ag, ATXN2 expr inh, S2 tox)
CC(=O)c1ccc(N2CCc3ccccc3C2)c([N+](=O)[O-])c1	GLP-1R inv ag 3.16µM, ATXN2 expr inh inconclusive
O=C(Cn1cc(S(=O)(=O)Cc2cccc(Cl)c2)c2ccccc21)Nc1ccccc1C(F)(F)F	none (no result: GLP1R ag, ATXN2 expr inh, S2 tox)
COc1ccc(OC)c(Nc2nc(NCCCN(C)C)nc(N)c2[N+](=O)[O-])c1	GLP-1R inv ag inconclusive, TGFb SMAD3 inh inconclusive, ATXN2 expr inh inconclusive, HepG2 tox 16µM
COc1cc2ncnc(N3CCN(C(=O)Nc4ccc(Oc5ccccc5)cc4)CC3)c2cc1OC	TGFb SMAD3 inh 10µM (no result: GLP1R ag, GLP-1R inv ag, ATXN2 expr inh, S2 tox)
COc1cc2c(cc1OC)C(C)N(C(=O)c1cc3c(s1)-c1ccccc1OC3)CC2 (stereo not given)	TGFb SMAD3 inh 11.2µM, ATXN2 expr inh 25.1µM, S2 tox inconclusive
COC(=O)c1ccccc1NC(=O)Cn1nc(C(F)(F)F)c2c1CCCC2	GLP-1R inv ag 11µM, TGFb SMAD3 inh inconclusive (no result: GLP1R ag, ATXN2 expr inh, S2 tox)
CCN1CCN(C(=O)Cn2ncc3c4ccccc4n(Cc4c(C)cc(C)cc4C)c3c2=O)CC1	TGFb SMAD3 inh 16µM (no result: GLP1R ag, ATXN2 expr inh, S2 tox)
COc1cccc(N2CCN(c3ncnc4c3cnn4-c3ccc(C)cc3C)CC2)c1	GLP-1R inv ag inconclusive, TGFb SMAD3 inh inconclusive, ATXN2 expr inh 7.9µM, S2 tox 10µM
O=C(CCl)N(C/C=C/c1ccccc1)c1ccc2c(c1)OCCO2	GLP-1R inv ag inconclusive, TGFb SMAD3 inh inconclusive, ATXN2 expr inh 1.3µM, S2 tox 1.3µM
Fc1ccc(C(c2ccc(F)cc2)N2CCNCC2)cc1	none (no result: GLP1R ag, GLP-1R inv ag, TGFb SMAD3 inh, HepG2 tox)
Cc1cc(NC(=O)C23CCC(C)(C(=O)O2)C3(C)C)no1 (stereo not given)	none
Cc1ccc(NC(=O)C(C)Oc2ccccc2)cc1S(=O)(=O)N1CCCCCC1 (stereo not given)	GLP-1R inv ag 13µM, TGFb SMAD3 inh inconclusive (no result: ATXN2 expr inh)
CCCc1cc(=O)n2[nH]c(C)c(-c3ccccc3)c2n1	none
COc1ccc(N2C(=O)[C@@H]3C[C@H]2CN3Cc2cccn2-c2ccccn2)cc1Cl	none (no result: GLP1R ag, GLP-1R inv ag, TGFb SMAD3 inh, ATXN2 expr inh, HepG2 tox)
CCOc1ccc2nc(N/C(N)=N/C(=S)Nc3ccc(C)c(C)c3)nc(C)c2c1	none
Cc1ccc(S(=O)(=O)Nc2nc(-c3ccccc3)cs2)cc1	none
CCc1ccc(/C=C/C(=O)C2C(=O)c3ccccc3C2=O)cc1	ATXN2 expr inh inconclusive
CC(=O)Nc1cccc(NC(=O)Cc2cccs2)c1	none (no result: ATXN2 expr inh)
Cc1cc(NC(=O)CC2CCCC2)ccc1Br	GLP-1R inv ag 8.91µM
CC(=O)Nc1ccc(S(=O)(=O)NC2(C(F)(F)F)C(=O)Nc3c2c(=O)[nH]c(=O)n3Cc2ccco2)cc1 (stereo not given)	none
N#CC(C#N)=C1C=CC=CN1/C(=C\c1ccco1)C(=O)c1ccc(Cl)cc1	GLP-1R inv ag 5.62µM, TGFb SMAD3 inh inconclusive, ATXN2 expr inh inconclusive, S2 tox inconclusive
Cn1c(SCc2ccc(Cl)cc2)nnc1-c1ccc(NC(=O)CCc2ccccc2)cc1	none (no result: GLP1R ag, GLP-1R inv ag, ATXN2 expr inh, S2 tox)
O=C(NCC(c1ccc2c(c1)OCO2)N1CCN(c2ccccc2)CC1)c1ccccc1 (stereo not given)	GLP-1R inv ag inconclusive, TGFb SMAD3 inh inconclusive (no result: GLP1R ag)
Cc1cccc(CS(=O)(=O)c2ncc(Cl)c(C(=O)Nc3nnc(C(C)C)s3)n2)c1	GLP-1R inv ag inconclusive, TGFb SMAD3 inh 11.2µM, HepG2 tox 11.2µM!, S2 tox 28.2µM
CN1CCN(c2cc(N3CCc4ccccc4C3)c(F)cc2[N+](=O)[O-])CC1	GLP-1R inv ag inconclusive, TGFb SMAD3 inh inconclusive, HepG2 tox 15.8µM, S2 tox inconclusive
CC1(C)CCCN(C(=O)N2c3ccccc3Sc3ccccc32)C1	GLP-1R inv ag 4.47µM
COc1ccc2c(CNCCc3cccs3)c(C(=O)O)n(Cc3ccc(F)cc3Cl)c2c1	TGFb SMAD3 inh inconclusive, HepG2 tox 18µM (no result: GLP1R ag, ATXN2 expr inh, S2 tox)
O=C(CN1C(=O)c2ccccc2C1=O)NCC1Cc2cccc(-c3ncccn3)c2O1 (stereo not given)	none (no result: GLP1R ag, GLP-1R inv ag, TGFb SMAD3 inh, ATXN2 expr inh, HepG2 tox)
Cc1ccc(-c2ccc(/C=C3\C(=O)ON=C3c3ccccc3)o2)c([N+](=O)[O-])c1	ATXN2 expr inh inconclusive, S2 tox 35µM
NC(Cc1ccc(C(F)(F)F)cc1)c1csc(NC(=O)NCCc2ccccc2)n1 (stereo not given)	GLP-1R inv ag inconclusive, TGFb SMAD3 inh 14µM, ATXN2 expr inh inconclusive, HepG2 tox 11µM, S2 tox inconclusive
Cc1nnc(NC(=O)c2nc(S(=O)(=O)Cc3ccccc3C)ncc2Cl)s1	GLP-1R inv ag inconclusive, TGFb SMAD3 inh inconclusive, ATXN2 expr inh inconclusive, S2 tox inconclusive
Cc1cc(C)c(S(=O)(=O)c2ccccc2)c(OC(=O)c2c(F)cccc2F)n1	none
CCOc1ccccc1O[C@@H](c1ccccc1)[C@@H]1CNCCO1	none (no result: GLP-1R inv ag, TGFb SMAD3 inh, ATXN2 expr inh, HepG2 tox, S2 tox)
CCN1C(=O)c2ccccc2Sc2ccc(NC(=O)Nc3cc(C)cc(C)c3)cc21	GLP-1R inv ag inconclusive, TGFb SMAD3 inh 6.31µM (no result: GLP1R ag, ATXN2 expr inh, S2 tox)
O=C1c2cccc(OCc3ccc(F)cc3)c2CCN1Cc1ccccc1	GLP-1R inv ag inconclusive, TGFb SMAD3 inh 18µM
O=C(CCc1ccccc1)NC1(Cc2ccccc2)CCN(CCCc2ccccc2)C1=O (stereo not given)	GLP-1R inv ag inconclusive, TGFb SMAD3 inh 13µM, ATXN2 expr inh inconclusive, S2 tox inconclusive
Cc1cnc(-n2ncc(C(=O)NCCc3ccncc3)c2-c2cccs2)nc1-c1ccc(F)cc1	none (no result: GLP1R ag, GLP-1R inv ag, TGFb SMAD3 inh, ATXN2 expr inh, HepG2 tox)
CC(NC(=O)Nc1ccccc1C(F)(F)F)c1c(-n2cccc2)sc2c1CCCC2 (stereo not given)	GLP-1R inv ag inconclusive (no result: GLP1R ag)
